The text below walks through data of the supplement of paper PMC6522484.

± gives the standard deviation of the averaged measurements.

For assay [1], the system named is DLD1. Kind of assay: cell viability (CellTiter-Glo) relative to plate median (fraction of plate median); higher = more viable cells. Conditions: 5 µM; treatment time 24 h; reporter: 7TFP. An outline of the steps: (§1)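 On parallel plates, a Tecan F500 reader recorded either firefly luciferase or CellTiterGlo luminescence. The plates held colorectal cancer cells stably transduced with lentiviral TCF/Wnt firefly luciferase reporters (7TFP or TCF4/Wnt), seeded in 384-well format and treated 24 h later with library compounds at a final 5 µM for 24 h. Per-well signals were normalised to the plate median (webcellHTS2, additive, no log transformation), and two independent replicates were averaged.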

In assay [2] the test system is HCT116. The description is as above. Conditions: 5 µM; treatment time 24 h; reporter: TCF4/Wnt. An outline of the steps:
as §1

The subject of assay [3] is SW480. The assay is described as above. Conditions: 5 µM; treatment time 24 h; reporter: 7TFP. Summed up: as §1
For assay [4], the system named is DLD1. In words: TCF/Wnt firefly luciferase reporter signal relative to plate median (fraction of plate median); higher = higher Wnt reporter signal. Conditions: 5 µM; treatment time 24 h; reporter: 7TFP. An outline of the steps: as §1
In general terms: A reporter such as luciferase makes a cellular process visible.

Assay [5] has as its system SW480. The assay is described as above. Conditions: 5 µM; treatment time 24 h; reporter: 7TFP. An outline of the steps:
as §1

As for `C[CH2][Hg][S]c1ccccc1C(=O)[O-].[Na+]`, the cell viability in assay [1] amounted to 0.303 ± 0.39; in assay [2] it was 0.378 ± 0.36; in assay [3], 0.0225 ± 0.0017. In addition, the “TCF/Wnt firefly luciferase reporter signal” value in assay [4] stood at 0.274 ± 0.37; in assay [5] it was 0.0216 ± 0.0027.

On to `C=C1[C@@H]2CCC3[C@@](CC[C@@H]4[C@H](C(=O)O)C[C@@H](O[C@@H]5O[C@H](CO)[C@@H](OS(=O)(=O)O)[C@H](OS(=O)(=O)O)[C@H]5OC(=O)CC(C)C)C[C@@]34C)(C2)[C@@H]1O` (stereo not given in full), for which the cell viability in assay [1] stood at 1 ± 0.093; in assay [2], 1.04 ± 0.061; in assay [3], 1.01 ± 0.054. Moreover, the “TCF/Wnt firefly luciferase reporter signal” value is 1.03 ± 0.072 in assay [4] and 0.9585 ± 0.0064 in assay [5].

On to `C/C=C/c1ccc2c(c1)OCO2`, for which the cell viability in assay [1] stood at 0.951 ± 0.13; in assay [2], 0.998 ± 0.059; in assay [3] it was 0.986 ± 0.049. In addition, the “TCF/Wnt firefly luciferase reporter signal” value was determined as 1.04 ± 0.17 in assay [4] and 1.05 ± 0.1 in assay [5].

As for `CNC(C)C(O)c1ccccc1` (stereo not given), the cell viability is 1.08 ± 0.021 in assay [1], 1.09 ± 0.014 in assay [2] and 1.07 ± 0.042 in assay [3]. In addition, the “TCF/Wnt firefly luciferase reporter signal” value was determined as 1.1 ± 0.078 in assay [4] and 0.905 ± 0.071 in assay [5].

Consider `CN1[C@@H]2C[C@@H](OC(=O)[C@H](CO)c3ccccc3)C[C@H]1[C@@H]1O[C@@H]12`, for which the cell viability worked out at 1.04 ± 0.042 in assay [1], 1.07 ± 0.042 in assay [2] and 0.99 ± 0.0099 in assay [3]. Also, the figures for the “TCF/Wnt firefly luciferase reporter signal” value in assay [4] and in assay [5] were 1.02 ± 0.1 and 1.035 ± 0.0071, respectively.

On to `CC(=O)O[C@@H]1CC[C@@]2(C)[C@@H](CC[C@@H]3[C@@H]2CC[C@]2(C)C(=O)CC[C@@H]32)C1`, for which the cell viability in assay [1] worked out at 1.025 ± 0.0071; in assay [2] it was 0.924 ± 0.28; in assay [3], 1.01 ± 0.04. Moreover, the “TCF/Wnt firefly luciferase reporter signal” value amounted to 1.15 ± 0.035 in assay [4] and 1.08 ± 0.099 in assay [5].

Regarding `COc1ccc(C(=O)N2CCCC2=O)cc1`, the values for the cell viability in assay [1], in assay [2] and in assay [3] were 1.01 ± 0.018, 0.957 ± 0.025 and 1.045 ± 0.0071, respectively. Also, the “TCF/Wnt firefly luciferase reporter signal” value was found to be 1.08 ± 0.021 in assay [4] and 1.07 ± 0.014 in assay [5].

Consider `Oc1cccc2cccnc12`, for which the cell viability in assay [1] amounted to 0.9665 ± 0.0035; in assay [2], 0.967 ± 0.075; in assay [3], 1.1 ± 0.028. The “TCF/Wnt firefly luciferase reporter signal” value came to 1.03 ± 0.09 in assay [4] and 0.793 ± 0.037 in assay [5].

In the case of `C=CCc1ccc2c(c1)OCO2`, the cell viability in assay [1] is 0.985 ± 0.021; in assay [2] it was 0.898 ± 0.13; in assay [3], 1.06 ± 0.078. For the same compound, the “TCF/Wnt firefly luciferase reporter signal” value in assay [4] amounted to 0.914 ± 0.16; in assay [5] it was 0.952 ± 0.11.

With `CN[C@@H]1[C@@H](O)[C@@H](O[C@@H]2[C@@H](O)[C@H](O[C@H]3O[C@H](CN)CC[C@H]3N)[C@@H](N)C[C@H]2N)OC[C@]1(C)O.CN[C@@H]1[C@@H](O)[C@@H](O[C@@H]2[C@@H](O)[C@H](O[C@H]3O[C@H]([C@@H](C)N)CC[C@H]3N)[C@@H](N)C[C@H]2N)OC[C@]1(C)O.CN[C@@H]1[C@@H](O)[C@@H](O[C@@H]2[C@@H](O)[C@H](O[C@H]3O[C@H]([C@@H](C)NC)CC[C@H]3N)[C@@H](N)C[C@H]2N)OC[C@]1(C)O`, the cell viability stood at 1.06 ± 0.17 in assay [1], 0.997 ± 0.089 in assay [2] and 1.03 ± 0.063 in assay [3]. In addition, the “TCF/Wnt firefly luciferase reporter signal” value came out at 1.03 ± 0.028 in assay [4] and 1.04 ± 0.069 in assay [5].

On to `COC(=O)NC(=S)Nc1ccccc1NC(=S)NC(=O)OC`, for which the cell viability in assay [1] is 0.944 ± 0.071; in assay [2], 0.966 ± 0.09; in assay [3], 0.973 ± 0.0071. For the same compound, the “TCF/Wnt firefly luciferase reporter signal” value was found to be 1.17 ± 0.042 in assay [4] and 1.02 ± 0.31 in assay [5].

Consider `COc1cc([C@@H]2c3cc4c(cc3[C@H](OC(C)=O)[C@H]3COC(=O)[C@H]23)OCO4)cc(OC)c1OC`, for which the cell viability in assay [1] came out at 0.91 ± 0.17; in assay [2], 0.567 ± 0.042; in assay [3], 1.205 ± 0.0071. Moreover, the “TCF/Wnt firefly luciferase reporter signal” value in assay [4] is 0.759 ± 0.0078; in assay [5], 0.702 ± 0.02.

`CC(C)=CCCC1(C)C=Cc2c(O)c3c(c(CC=C(C)C)c2O1)OC12C(CC4CC1C(C)(C)OC2(C/C=C(/C)C(=O)O)C4O)C3=O` (stereo not given): the cell viability was found to be 0.979 ± 0.087 in assay [1], 1.04 ± 0.014 in assay [2] and 1.08 ± 0.028 in assay [3]. For the same compound, the “TCF/Wnt firefly luciferase reporter signal” value in assay [4] came to 0.975 ± 0.027; in assay [5], 0.807 ± 0.036.

For the compound `CC(=O)O[C@@H]1[C@H]2CC[C@H]3[C@@](C)(O)[C@@H]4C[C@H](O)C(C)(C)[C@@]4(O)[C@H](O)C[C@@]13C[C@@]2(C)O`, the cell viability in assay [1] came to 1.04 ± 0.014; in assay [2], 1.105 ± 0.0071; in assay [3], 1.09 ± 0.064. The “TCF/Wnt firefly luciferase reporter signal” value in assay [4] is 1.04 ± 0.014; in assay [5], 0.984 ± 0.19.

`CCCCCCCCCCCCCCCC[n+]1ccccc1`: the cell viability was 0.885 ± 0.07 in assay [1], 0.797 ± 0.13 in assay [2] and 0.95 ± 0.028 in assay [3]. Besides, the “TCF/Wnt firefly luciferase reporter signal” value in assay [4] was 0.773 ± 0.062; in assay [5], 0.661 ± 0.073.

With `O=C1C(Cl)=C(Cl)C(=O)C(Cl)=C1Cl`, the cell viability in assay [1] was 0.967 ± 0.061; in assay [2], 0.977 ± 0.033; in assay [3], 0.991 ± 0.028. In addition, the “TCF/Wnt firefly luciferase reporter signal” value in assay [4] was 0.997 ± 0.16; in assay [5], 1.02 ± 0.065.

Turning to `CC(=O)OC1CCC23C(=O)OC45CCC(C6=CC(=O)OC6)C4(C)CCC2C5CCC3(O)C1` (stereo not given), the cell viability turned out to be 0.688 ± 0.011 in assay [1], 0.397 ± 0.066 in assay [2] and 0.7175 ± 0.0021 in assay [3]. Moreover, the “TCF/Wnt firefly luciferase reporter signal” value in assay [4] was found to be 0.202 ± 0.05; in assay [5], 0.389 ± 0.011.

As to `CC(CC(C(N)=O)(c1ccccc1)c1ccccc1)N(C)C` (stereo not given), the cell viability in assay [1] amounted to 0.995 ± 0.022; in assay [2] it was 1.08 ± 0.035; in assay [3] it was 1.01 ± 0.026. Besides, the “TCF/Wnt firefly luciferase reporter signal” value worked out at 1 ± 0.014 in assay [4] and 1.01 ± 0.028 in assay [5].

`C[C@]12CC[C@H](Cl)C[C@@H]1CC[C@@H]1[C@@H]2CC[C@]2(C)C(=O)CC[C@@H]12` [3beta-CHLOROANDROSTANONE]: the figures for the cell viability in assay [1], in assay [2] and in assay [3] were 1.08 ± 0.05, 0.981 ± 0.041 and 1.06 ± 0.071, respectively. Moreover, the entries for the “TCF/Wnt firefly luciferase reporter signal” value in assay [4] and in assay [5] were 1.07 ± 0.13 and 1.115 ± 0.0071, respectively.

As for `CCCN1C[C@H](CSC)C[C@@H]2c3cccc4[nH]cc(c34)C[C@H]21`, the results for the cell viability in assay [1], in assay [2] and in assay [3] were 0.934 ± 0.0057, 0.986 ± 0.049 and 0.863 ± 0.086, respectively. For the same compound, the entries for the “TCF/Wnt firefly luciferase reporter signal” value in assay [4] and in assay [5] were 1 and 1.015 ± 0.0071, respectively.

On to `COc1ccc([C@H]2Oc3c(I)c(OC)cc(OC)c3C[C@@H]2O)cc1OC`, for which the cell viability in assay [1] amounted to 0.912 ± 0.011; in assay [2], 0.89 ± 0.0071; in assay [3], 1 ± 0.042. Besides, the “TCF/Wnt firefly luciferase reporter signal” value in assay [4] was 0.959 ± 0.2; in assay [5], 1.07 ± 0.23.

For the compound `O=C1CCCN1CC#CCN1CCCC1`, the cell viability in assay [1] was 1.07 ± 0.092; in assay [2], 1.11 ± 0.028; in assay [3] it was 1.05 ± 0.042. In addition, the “TCF/Wnt firefly luciferase reporter signal” value came out at 1.01 ± 0.032 in assay [4] and 0.8175 ± 0.0035 in assay [5].

In the case of `C=CCc1cc(OC)c2c(c1OC)OCO2`, the cell viability was 0.962 ± 0.15 in assay [1], 0.864 ± 0.057 in assay [2] and 0.994 ± 0.023 in assay [3]. Also, the “TCF/Wnt firefly luciferase reporter signal” value in assay [4] stood at 0.876 ± 0.099; in assay [5], 0.976 ± 0.033.

Turning to `COc1ccc2c(c1)[nH]c1c(C)nccc12`, the cell viability is 0.98 ± 0.028 in assay [1], 0.904 ± 0.04 in assay [2] and 0.964 ± 0.036 in assay [3]. For the same compound, the “TCF/Wnt firefly luciferase reporter signal” value was found to be 0.623 ± 0.067 in assay [4] and 0.625 ± 0.097 in assay [5].

Take `COC(=O)[C@]1(C)CC[C@]2(C)CC[C@]3(C)C4=CCc5c(cc(O)c(O)c5C)[C@]4(C)CC[C@@]3(C)[C@@H]2C1`: the cell viability amounted to 0.9465 ± 0.0078 in assay [1], 1.045 ± 0.0071 in assay [2] and 1.005 ± 0.0071 in assay [3]. For the same compound, the results for the “TCF/Wnt firefly luciferase reporter signal” value in assay [4] and in assay [5] were 1.03 ± 0.054 and 1.11 ± 0.014, respectively.
